We go through 40 molecules from PubChem BioAssay (NCI).

About 83,000 compounds went through this panel and 20% of them were active in at least one assay; those are over-represented in the sample as a whole.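 Growth was measured after 48 h exposure to one concentration of compound in 96-well plates. Values under 10 count as active.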 The source made the active and inactive calls.

This assay has as its system SR leukemia. Put plainly: NCI-60 one-dose screen, 48 h (100 = growth as untreated, 0 = no growth, -100 = all killed). Particulars: 10 µM unless noted. On the procedure:
Growth inhibition of the SR human tumor cell line is measured as a screen for anti-cancer activity. Cells are grown in 96 well plates and exposed to the test compound for 48 hours. Compounds are tested at a single concentration, which is 10^-5 M for most compounds. The reported endpoint is percent growth (GI% or GIPRCNT), where numbers from 0 - 100% represent growth inhibition, and numbers from -100% - 0 represent cell death. For example, a value of 40 represents 60% growth inhibition. A value of 0 means no net growth occurred over the course of the experiment. A value of -40 indicates 40% of cells at the beginning of the experiment died by the end of the experiment. A value of -100 means all cells are dead at the end of the experiment.
NCI-60 Human Tumor Cell Lines Screen was performed using the standard one-dose NCI protocol, which is described in more detail at https://dtp.cancer.gov/discovery_development/nci-60/default.htm.
Compounds with GIPRCNT values below 10 were considered active. Activity score was based on GIPRCNT using the following formula: […]
Score is 0 for GIPRCNT values of 100 or above, 50 for GIPRCNT values of 0, and 100 for GIPRCNT values of -100.
Turning to `CCc1c(C(=O)N[C@@H](C(=O)OCc2ccccc2)C(C)O)[nH]c2ccc(Cl)cc12` (stereo not given in full), the growth was 35.1% (inactive).
`Cc1cccc(NC(=O)c2sc3nc4c(cc3c2N)CN(Cc2ccccc2)CC4)c1C`: the growth is 25.5% (inactive).
The figure for `COc1ccc(NC(=O)c2ccc(Nc3ncnc4[nH]c(C)c(C)c34)cc2)cc1` is 89.3% (inactive); for `C#CCN(CCCOc1ccc(Cl)cc1Cl)CCCSC(=O)CCCCCN1/C(=C\C=C2/CCCC(/C=C/C3=[N+](CCCCCC(=O)[O-])c4ccccc4C3(C)C)=C2Cl)C(C)(C)c2ccccc21` it is -16.2% (active); for `CCCCn1c(=O)c(/C=C/C(=O)/C=C/c2ccc(OC)cc2)cc2cc(Cl)ccc21` it is 3.16% (active).
The figure for `CN(C)C(CNc1oc(-c2cccc3ccccc23)nc1C#N)c1ccco1` (stereo not given) is 69.5% (inactive); for `COc1ccc2[nH]c(-c3ccccc3)c(C=C(C#N)C#N)c2c1` it is -5.05% (active).
With `CCOc1ccc(C2N(c3cc(OC)c(OC)c(OC)c3)C(=O)C2(F)F)cc1` (stereo not given) the figure was 16.2% (inactive); with `CC(=O)c1cnc(-c2ccccc2)nc1CBr`, -20.9% (active); with `COc1ccc2c(c1)/C(=C1\S/C(=N/c3nnc(C)s3)NC1=O)C(=O)N2Cc1ccc(Cl)cc1`, 55.7% (inactive).
Take `CN(CCC#N)C(=O)Nc1ccccc1`: the growth was 96.5% (inactive).
With `CCOC(=O)C1CCN(S(=O)(=O)/N=C2/NC(=O)NC2=C(Cl)Cl)CC1` the figure was -11.4% (active).
Turning to `CCOC(=O)c1sc(/N=C2\NC(=O)/C(=C/c3ccc(N4CCN(C)CC4)cc3)S2)nc1C`, the growth is 101% (inactive).
The figure for `C=C1C(=O)O[C@H]2[C@H]1CC/C(COC(=O)NCC(=O)Nc1ccc(OC)c(C(N)=O)c1O)=C\CC[C@@]1(C)O[C@@H]21` is 12.6% (inactive).
The figure for `O=C1NCc2ccc3c(-c4cccc(Cl)c4)c[nH]c3c21` is 20.4% (inactive); for `O=C1Nc2ccc(Br)cc2/C1=N\N=C/c1cn(Cc2ccccc2)c2ccccc12` it is 80.1% (inactive).
With `Cc1cc(C)nc(NS(=O)(=O)c2ccc(Nc3ccc4c5c(n(CCCN(C)C)c(=O)c4c3)-c3ccccc3C5=O)cc2)n1` the figure was 23.4% (inactive).
In the case of `O=C1CS/C(=N/c2nnc(-c3ccc(O)cc3)s2)N1`, the growth is 93.1% (inactive).
The figure for `Cc1cccc2nc3c(n12)C(=O)C(=O)c1ccccc1-3` is 88.2% (inactive); for `COC(=O)/C=C/c1cc(OC(C)=O)c2c(c1)C(C(=O)OC)C(c1ccc(OC(C)=O)c(OC(C)=O)c1)O2` (stereo not given) it is 8.61% (active).
Turning to `C=C1C(=O)O[C@H]2[C@H]1CC/C(COC(=O)c1cccnc1N)=C\CC[C@@]1(C)O[C@@H]21`, the growth is 2.93% (active).
For `Cc1nccc2c3ccc(OCc4cn(-c5ccc(Br)cc5)nn4)cc3n(CC(C)C)c12`, the growth was -13.9% (active).
With `COC(=O)[C@]1(C)CCC[C@]2(C)[C@H]3C[C@H]4C(C(C)C)=C[C@]3(CC[C@H]21)[C@@H]1C(=O)N(CCC#N)C(=O)[C@@H]14` the figure was 80.4% (inactive); with `C(=C\c1cn(-c2ccccc2)nc1-c1ccccc1)/c1nnc(-c2c[nH]c3ccccc23)o1`, 48.1% (inactive).
The figure for `c1ccc(-c2n(Cc3ccc4ccccc4n3)cc[n+]2Cc2ccc3ccccc3n2)cc1` is 25.1% (inactive); for `C=C1C(=O)O[C@H]2[C@H]1CC/C(COC(=O)CCCCC(=O)OC/C1=C/CC[C@@]3(C)O[C@H]3[C@H]3OC(=O)C(=C)[C@@H]3CC1)=C\CC[C@@]1(C)O[C@@H]21` it is 2.3% (active).
The figure for `[2H]c1nc(Nc2ncc3cc(C(=O)N(C)C)n(C4CCCC4)c3n2)c([2H])c([2H])c1N1C([2H])([2H])C([2H])([2H])NC([2H])([2H])C1([2H])[2H]` is 26.6% (inactive); for `O=C1[C@@H](OS(=O)(=O)CC(F)(F)F)[C@H](c2ccc(F)cn2)N1c1cc2c3ccccc3ccc2c2ccccc12` it is 4.47% (active).
As to `O=C1C(=O)c2c(nc3ccc(Br)cn23)-c2ccccc21`, the growth is -27.6% (active).
The figure for `N#Cc1c(NC(=O)c2cccs2)[n+]([O-])c2cc(C(F)(F)F)ccc2[n+]1[O-]` is 79.8% (inactive); for `COc1ccc(-c2cn(-c3ccc(Cl)cc3)c(=S)[nH]2)cc1OC` it is 22.3% (inactive); for `Nn1c(SCC(=O)Nc2ccc(Cl)cc2)nnc1-c1cc(F)c(Cl)cc1Cl` it is 56.5% (inactive).
The figure for `COc1cc2nc3c(=O)n(-c4ccc(C#N)cc4)cnn3c(=O)c2cc1OC` is 94.1% (inactive); for `COC(=O)c1nc(-c2ccccc2)oc1S(=O)(=O)n1nc(C)cc1N` it is 3.74% (active).
With `CCCCC1=c2c([nH]c3ccc(OC)cc23)=NC2C=CC=NC12` (stereo not given) the figure was 45% (inactive).
On to `CSc1cccc(NC(=O)Nc2nc3c(C)cccc3s2)c1`, for which the growth is 83.7% (inactive).
The figure for `COc1cc2cc(c1Cl)N(C)C(=O)C[C@H](OC(=O)[C@H](C)N(C)C(=O)CCS)C[C@]1(C)O[C@H]1[C@H](C)[C@@H]1C[C@@](O)(NC(=O)O1)[C@H](OC)/C=C/C=C(\C)C2` is 12.2% (inactive); for `NC(=N\N=C\c1ccccc1O)/C(N)=N/N=C/c1ccccc1O` it is 71.2% (inactive).
The figure for `Nc1c(C(=O)Nc2cccc3ccccc23)sc2nc3c(cc12)COCC3` is 22.4% (inactive).
With `O=C(Nc1ccc(N=Cc2ccccc2O)cc1)NC1C=c2ccccc2=CC1` (stereo not given) the figure was 95.1% (inactive).
